High-throughput results deposited in PubChem by Broad Institute.
Hits are enriched below; roughly 3.4% of the tested compounds scored in any of these assays.
LGR2 inh – inhibitors of bursicon-induced LGR2 CRE-luciferase signal, primary screen, cell-based, HEK293, CRE-luciferase reporter, bursicon stimulation; AID 720647, 2013; Drosophila bursicon receptor LGR2 (rickets); inhibition, % at 9.99 µM; bursicon-stimulated, 4 h; 380,000 tested, 0.35% active;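 active means drop in luminescence signal, shown as inhibition above about 50% in the replicate tests, limit read from the data, passing the limit was not always enough; inconclusive means probably only some replicates passing the limit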;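 further: agonist challenge used bursicon conditioned medium at about half maximal strength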
EWS-Fli block – EWS/Fli-driven NR0B1 reporter inhibitors, primary screen, A673 cells, NR0B1 luciferase, luminescence, MLPCN library | viability-normalised | inhibition, % at 12.6 µM | 350,000 tested, 0.67% active;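 active means mean inhibition of at least 50% after viability correction, with every replicate also passing that limit; inconclusive means mean reaches 50% but only one of two replicates passes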;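 further: firefly luciferase signal divided by Alamar Blue viability fluorescence both relative to DMSO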
PGC1a acetyl inh – inhibitors of PGC1a acetylation signal, primary screen, cell-based, U2OS, AlphaScreen, inhibitor mode | AlphaScreen anti-acetyl-lysine; with virally co-expressed GCN5 acetyltransferase | inhibition, % at 15.6 µM | 350,000 tested, 0.17% active | AID 651687, 2012;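 active means every replicate shows inhibition of at least 40%; inconclusive means mean inhibition at least 40% but some replicate below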
rRNA inh HTS – reduced GFP signal of wild-type E. coli, primary screen, bacterial rRNA inhibitor project, GFP/RFP fluorescence, OD600, single point; E. coli WT GFP vs humanized-ribosome RFP mutants, 24 h; hits give low values; DMSO median 0, no signal -100; GFP signal change (wild-type ribosome), % (test concentration not listed); 350,000 tested, 1.6% active;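 active means significant combined selectivity score with lowered wild-type GFP, culture density cut under 30%, mutant RFP and density less affected; inactive means any of these conditions unmet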
PAX8 reporter – inhibitors of PAX8-driven TPO luciferase reporter, primary screen, RMG-I cells, single concentration. SteadyGlo, 24 h. inhibition, % at 12.6 µM. 360,000 tested, 1.2% active. AID 652154, 2013;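 active means mean replicate inhibition at least 60% with every replicate also reaching 60%; inconclusive means only one of the two criteria is met; inactive means mean below 60% and not all replicates reaching 60%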;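 further: luciferase light reporting Pax8 driven TPO promoter activity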
SIRT5 block – SIRT5 desuccinylase inhibitors, primary screen, biochemical, fluorescence imaging, single point, set 5 | Purified SirT5, succinyl-peptide AMC, trypsin-coupled fluorescence | NAD-dependent protein deacylase sirtuin-5, mitochondrial (Homo sapiens), Q9NXA8 | inhibition, % at 15 µM | 330,000 tested, 1.1% active | AID 652115, 2013; in the data active means inhibition above about 15%; inconclusive means no clear call, values can overlap the other calls
Target sequence (Q9NXA8 whole entry, looked up): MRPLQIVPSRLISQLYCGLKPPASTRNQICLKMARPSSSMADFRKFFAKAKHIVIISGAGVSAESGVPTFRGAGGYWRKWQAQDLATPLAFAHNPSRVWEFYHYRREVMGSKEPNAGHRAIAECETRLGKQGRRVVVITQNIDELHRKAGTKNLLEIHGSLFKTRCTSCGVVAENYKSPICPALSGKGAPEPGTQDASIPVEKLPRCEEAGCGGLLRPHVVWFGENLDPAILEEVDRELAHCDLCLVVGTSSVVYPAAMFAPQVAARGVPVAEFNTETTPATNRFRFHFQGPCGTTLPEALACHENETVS
Each line names hits and unclear results; the compound was inactive in the other large screens; ! = not confirmed by another sample.

O=C1CN(S(=O)(=O)Cc2ccccc2)C[C@H]2[C@H](c3ccc(C#CCC4CCCC4)cc3)[C@@H](CO)N12	none
O=C(C1CCCC1)N1CC[C@@H]2[C@H](CO)Nc3ccc(C4=CCCCC4)cc3[C@@H]21	PAX8 reporter 90
Cc1ccc(-c2cnc3c(c2)C(=O)N([C@@H](C)CO)C[C@H](C)[C@H](CN(C)C(=O)c2ccc(F)cc2)O3)cc1	none (no result: PAX8 reporter)
CCCNC(=O)Nc1ccc2c(c1)C(=O)N(C)C[C@@H](OC)[C@H](C)CN(CC1CCCC1)[C@@H](C)CO2	none (no result: PAX8 reporter, SIRT5 block)
C[C@@H]1CN([C@H](C)CO)C(=O)c2c(c3ccccc3n2C)-c2ccccc2CO[C@@H]1CN(C)C(=O)[C@H](C)c1ccccc1	none
CCOCCCNC(=O)C(c1ccc(Cl)cc1)N(Cc1cccs1)C(=O)c1ccccn1 (stereo not given)	rRNA inh HTS -23, SIRT5 block 18
Cc1csc(N=Nc2ccc(N(C)C)cc2)[n+]1[O-]	LGR2 inh 74.8, PAX8 reporter 68.1 (no result: PGC1a acetyl inh, SIRT5 block)
CC1=C(C(=O)OCc2ccccc2)C(c2ccc(Br)cc2)NC(=O)N1CCCCCC(=O)O (stereo not given)	rRNA inh HTS -26 (no result: PGC1a acetyl inh)
COCC(=O)Nc1ccc2c(c1)C(=O)N(C)[C@@H]1CC[C@@H](CC(=O)NCc3ccc(OC)cc3)O[C@@H]1CO2	none (no result: SIRT5 block)
Cc1noc(C)c1NC(=O)N(C)C[C@H]1Oc2ccc(NC(=O)Cc3cn(C)c4ccccc34)cc2C(=O)N([C@H](C)CO)C[C@@H]1C	none (no result: LGR2 inh, PAX8 reporter)
C#CCN(C[C@@H]1[C@@H](OC(=O)NCc2ccco2)[C@@H](OC(=O)NCc2ccco2)Cn2c(=O)n(CCCCCC)c(=O)n21)S(=O)(=O)c1ccc(C)cc1	none (no result: SIRT5 block)
Nc1c(C(=O)NCc2ccccc2)c2nc3ccccc3nc2n1CCCN1CCOCC1	none (no result: PGC1a acetyl inh)
CCCCCC[N+](C)(C)CCSSCC[N+](C)(C)CCCCCC	none
C[C@@H]1CCCCO[C@@H](CN(C)Cc2ccc3c(c2)OCO3)[C@@H](C)CN([C@H](C)CO)C(=O)c2cc(NC(=O)Nc3ccc(F)cc3)ccc2O1	none
O=C(c1[nH]c(C(F)(F)F)nc1-c1ccccc1)N1CCCN(Cc2ccc(F)cc2)CC1	SIRT5 block 29
Cc1ccc(-c2ccc3c(c2)O[C@H](CN(C)Cc2cccnc2)[C@H](C)CN([C@H](C)CO)S3(=O)=O)cc1	SIRT5 block 18 (no result: PAX8 reporter)
CC(=O)Nc1ccc2c(c1)CC(=O)N(C)C[C@@H](C)[C@@H](CN(C)C(=O)NC(C)C)O2	none (no result: LGR2 inh, EWS-Fli block, PGC1a acetyl inh, PAX8 reporter, SIRT5 block)
CCOc1ccc(S(=O)(=O)Nc2ccc(S(=O)(=O)N3CCCC3)cc2)cc1	rRNA inh HTS -27 (no result: EWS-Fli block, PAX8 reporter, SIRT5 block)
CCN(CC)CCNC(=O)CCN1N=C(c2ccccc2)CCC1=O	SIRT5 block 26
CO[C@H]1CN(C)C(=O)c2cc(NC(=O)Nc3ccccc3)ccc2OC[C@H](C)N(C(C)=O)C[C@H]1C	none (no result: PAX8 reporter)
CC(C)CC#Cc1ccc([C@@H]2[C@H](CO)N3CCCCN(S(=O)(=O)c4ccc(F)cc4)C[C@@H]23)cc1	rRNA inh HTS -19
Cc1noc(C)c1S(=O)(=O)Nc1ccc2c(c1)CC(=O)N([C@@H](C)CO)C[C@@H](C)[C@H](CN(C)C(=O)Nc1ccc3c(c1)OCO3)O2	none (no result: SIRT5 block)
COc1ccc(/C=C/C(=O)OCC(=O)c2ccc[nH]2)cc1	none
COc1ccccc1NC(=O)c1ccc(C(=O)c2ccccc2)o1	rRNA inh HTS -32.4
CN1C(=O)C(O)(c2sc(N)nc2-c2ccccc2)c2ccccc21 (stereo not given)	SIRT5 block 21.2 (no result: EWS-Fli block, rRNA inh HTS, PAX8 reporter)
C[C@@H]1CCCCO[C@H](CN(C)CC2CCCCC2)[C@H](C)CN([C@H](C)CO)C(=O)c2cc(NS(=O)(=O)c3ccc(Cl)cc3)ccc2O1	EWS-Fli block 63, PAX8 reporter 95 (no result: SIRT5 block)
Cc1ccc2nc(SCC(=O)Nc3ccc(F)cc3)nc(=O)n2c1	PGC1a acetyl inh 76
CCCC#Cc1cnc2c(c1)C(=O)N([C@@H](C)CO)C[C@@H](C)[C@H](CN(C)Cc1ccccc1F)O2	none (no result: SIRT5 block)
COC(=O)c1ccc(NCc2c(O)ccc(O)c2Br)cc1Cl	EWS-Fli block 72 (no result: PGC1a acetyl inh)
C[C@@H]1CN([C@H](C)CO)C(=O)c2cc(NC(=O)Nc3ccc(F)cc3)ccc2O[C@@H](C)CCCCO[C@@H]1CN(C)Cc1ccc2c(c1)OCO2	PAX8 reporter 92.2
COc1ccc(-c2ccc3c(c2)O[C@H](CN(C)C)[C@@H](C)CN([C@@H](C)CO)S3(=O)=O)cc1	none (no result: PAX8 reporter)
O=S(=O)(Nc1ccc(Br)cc1)c1cccc2cccnc12	rRNA inh HTS -26 (no result: PGC1a acetyl inh)
COc1cc(N2C(=O)C=CC2=O)ccc1N1C(=O)C=CC1=O	EWS-Fli block 60, PAX8 reporter 115 (no result: LGR2 inh, SIRT5 block)
C[C@@H]1CN([C@@H](C)CO)C(=O)c2c(c3ccccc3n2C)-c2ccccc2CO[C@@H]1CN(C)Cc1cccc2c1OCCCO2	SIRT5 block 25
Cc1ccccc1S(=O)(=O)N1[C@H](C#N)[C@@H](c2ccc(C#CC3CCCCC3)cc2)[C@@H]1CO	none
O=C(Nc1cccc2ncccc12)c1ccc(Cl)cc1	none
O=S(=O)(c1ccc(F)cc1)N1CCCCN2[C@H](CO)[C@H](c3ccc(C#CC4CCCC4)cc3)[C@H]2C1	SIRT5 block 22 (no result: LGR2 inh, rRNA inh HTS)
O=S(=O)(c1ccc(F)cc1)N1CCCCN2[C@H](CO)[C@@H](c3ccc(C#CC4CCCC4)cc3)[C@@H]2C1	SIRT5 block 18 (no result: LGR2 inh, rRNA inh HTS)
CCNC(=O)C[C@@H]1CC[C@H]2[C@H](COc3ccc(NC(=O)c4ccccc4)cc3C(=O)N2C)O1	none
Cc1onc(-c2ccccc2)c1NC(=O)Nc1ccc(OC(F)F)cc1	rRNA inh HTS -22
CCOc1ccc(/C=C(\C(=O)O)c2ccc(S(=O)(=O)N3CCCCC3)s2)cc1OC	rRNA inh HTS -23
CCN(CC)c1ccc(/C=N/NC(=O)OC)c(O)c1	none (no result: LGR2 inh, EWS-Fli block, rRNA inh HTS, PAX8 reporter, SIRT5 block)
Cc1cc(C)n(C(=O)c2ccccc2[N+](=O)[O-])n1	none (no result: LGR2 inh, PGC1a acetyl inh, rRNA inh HTS)
C[C@H]1CN([C@@H](C)CO)C(=O)Cc2cc(NC(=O)c3ccncc3)ccc2O[C@@H]1CN(C)Cc1ccc(C(=O)Nc2ccccc2N)cc1	none
Nc1ccc(C(=O)Nc2ccc3nc(-c4ccncc4)[nH]c3c2)cc1	rRNA inh HTS -33.0
CSC(=S)NCc1cccnc1	PAX8 reporter 64
O=C(Nc1cccc([N+](=O)[O-])c1)c1cc2ccccc2cc1O	PAX8 reporter 77.6
COc1cc(C=c2c3ccccc3n3c2cc(-c2ccccc2)[n+]3C)cc(OC)c1OC	PAX8 reporter 93 (no result: PGC1a acetyl inh)
C[C@@H]1CCCCO[C@H](CN(C)S(=O)(=O)c2ccc(F)cc2)[C@@H](C)CN([C@@H](C)CO)C(=O)c2cc(NC(=O)Nc3cccc4ccccc34)ccc2O1	none
CC(C)c1ccc2[nH]c3c(c2c1)[C@@H]1CCN2C(=O)CCC[C@H](C3)[C@H]12	SIRT5 block 34.5
